# Out of some 69,000 compounds screened, about 8,600 (12%) showed an effect of 50% or more. This is one part of a sample in which strong results are shown more often than they occur.
# System: Plasmodium berghei
# Test: Screen against P. berghei liver stage (PbLuc), transformed with Luciferase, at 10uM
# Assay type: functional, HepG2
# Settings: tested at 10 uM
row,SMILES,INHIBITION
1,CC(=O)N1CCCC(Cc2cnc(-c3c(C)nn(C)c3C)cn2)C1 (configuration not stated),-10.4%
2,CCCN1CCC(c2nc3ccc(-c4cccc(OC)c4)cn3n2)CC1,82.9%
3,Cc1cnc(CNC(=O)[C@@]23CCO[C@@H]2CCNC3)cn1,49.4%
4,CC(=O)N1CCC(c2nc3ccc(-c4cccc(F)c4)cn3n2)CC1,79.2%
5,COc1ccccc1OCCNCCn1cccn1,19.4%
6,FC(F)(F)c1cccc(OC2CCN(Cc3ccccn3)CC2)c1,40.7%
7,COc1cccc(S(=O)(=O)N2CCn3cnc(COCC4CC4)c3C2)c1,15.9%
8,CN(C)CC(=O)NC1CC(=O)N(CCc2ccccc2)C1 (configuration not stated),11.2%
9,O=S(=O)(c1c(F)cccc1F)N1CCCC1c1nnc2n1CCCCC2 (configuration not stated),-21.2%
10,O=C(NCCNc1ccccn1)N1CCC(O)CC1,7.585%
11,Cc1nc(CN2C[C@@H]3CCCO[C@@H]3[C@H](N(C)C(C)C)C2)cs1,66.8%
12,COc1cc2c(c(OC)c1OC)CCN(CCN1CCCCC1)CC2,54.8%
13,O=C(Cn1cc(Cl)cn1)N1CCCC(c2cc3ccccc3cn2)C1 (configuration not stated),24.4%
14,Cc1cccc(N(CCC(N)=O)C(=O)c2ccnc(C)n2)c1,50.5%
15,Cc1ccccc1NC(=O)N1CCN(C(=O)C2CC2)[C@@H]2CS(=O)(=O)C[C@@H]21,-5.22%
16,CN(Cc1ncc(-c2ccccc2)o1)CC1CCCN1c1cccnn1 (configuration not stated),37%

row,SMILES,INHIBITION
1,CCN1CCN(c2ccc(CNC(=O)c3cnn(C)c3C)cn2)CC1,-15.5%
2,O=C(NCc1cc(=O)n2c(n1)CN(CC1CC1)CCC2)c1ccsc1,89.2%
3,COc1ccc(Cl)cc1S(=O)(=O)N(C)CC(=O)Nc1ccon1,-44.8%
4,Cc1cc(CN(CC(N)=O)CC(C)C)on1,43.2%
5,COc1ccc(NC(=O)NCc2cccc(N(C)C)n2)c(Cl)c1,7.49%
6,CC1CCN(C(=O)c2cccc(CN3CCOCC3)c2)CC1,8.41%
7,CN(C)C(=O)c1ccc2c(c1)nc(N1CC[C@H](O)C1)n2C,51.8%
8,Cc1cccc(C(=O)N2C[C@@H]3C(CC(=O)NC(C)C)[C@@H]3C2)n1 (some centres not stated),-50.4%
9,Cc1nn(C)c(Cl)c1C1CCCN1Cc1ccc(C(N)=O)cc1 (configuration not stated),-1.14%
10,c1coc(CN2C[C@H](OCC3CCOCC3)[C@H]3COC[C@H]32)c1,21%
11,CCS(=O)(=O)N1CCC(c2nc3ccc(-c4ccccc4)cn3n2)CC1,31.8%
12,O=C(c1noc2c1CCCC2)N1CCCC(c2nccs2)C1 (configuration not stated),13.7%
13,Cc1ccsc1C(=O)N1CCC2(CC1)C(=O)N(C)CCN2CC1CC1,4.08%
14,c1cnc(N2CCC3(CCN(CC4CC4)CC3)CC2)nc1,-5.69%
15,O=C(N[C@@H]1CN(Cc2ccccc2)C[C@@H]2CCCO[C@@H]21)C1CC1,6.38%
16,CCc1cc(N(C)CCCO)n2nccc2n1,19.4%

# From ChEMBL document CHEMBL4513216, “Probing the Open Global Health Chemical Diversity Library for Multistage-Active Starting Points for Next-Generation Antimalarials” (ACS Infect Dis, 2020)
